Measured values: PubChem BioAssay
Activity calls are given as the source filed them.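 How the source made its calls, unless noted: active means inhibition above 20% together with a positive visual image hit; inconclusive means visual image hit but inhibition not above 20%; inactive means no visual image hit.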

Columns and labels:
[1] = inhibitors of TNFa-induced NFkB p65 translocation, primary screen, imaging, HUVEC, MLSMR starter and 10KST1 sets (AID 438); settings: HUVEC TNFa-induced p65 nuclear translocation; cell count: measured here: nuclei count (cytotoxicity indicator), at 2.08 µM; inhibition: at 2 µM, stronger effect = higher value, 0% TNFa-plus-vehicle, 100% no-TNFa wells;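 further: compound added about 3h40 before a 20 min TNFalpha stimulation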;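 on inhibition: signal is the nuclear over cytoplasmic p65 intensity ratio per well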
[2] = inhibitors of mutant huntingtin aggregation, primary screen, imaging, exon1htt(103Q)mCFP cells, high-content imaging (AID 483;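 active means visual image review flags a hit and inhibition of aggregation exceeds 20%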;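 further: compound exposure lasted 3 days before fixation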;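 on nuclei count: percent of the per-plate median nuclei count of sample wells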); settings: exon1htt(103Q)mCFP cell line, aggregate imaging, at 2 µM; inhibition of aggregation: stronger effect = higher value; nuclei count: measured here: cell count, toxicity
[3] = inhibitors of E-selectin induction by TNFa, primary screen, imaging, HUVEC, immunofluorescence, MLSMR starter and 10KST1 sets (AID 487;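 active means visually confirmed hit in the image check and inhibition above 20%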;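 on inhibition: signal is fraction of cell area covered by stained E-selectin grains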;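 on nuclei count: 100% = median nuclei count of all wells on the same plate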); settings: HUVEC TNFalpha-induced E-selectin immunofluorescence imaging, at 2 µM; inhibition: stronger effect = higher value; nuclei count: measured here: cell number, toxicity
[4] = target: Voltage-gated potassium channel subunit beta-2 (Rattus norvegicus) (UniProt P62483); test: KvBeta enzyme negative modulators, primary screen, biochemical, NADPH fluorescence (AID 622;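 active means fluorescence slope higher than the sample average by over 3 SD, cut at about -0.22 in these data, passing the limit was not always enough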;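 further: slope of raw intensity against log time taken from 70 to 1610 s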); settings: recombinant KvBeta, 4-cyanobenzaldehyde reduction, at 10 µM, stronger effect = higher value
[5] = target: Voltage-gated potassium channel subunit beta-2 (Rattus norvegicus) (UniProt P62483); test: KvBeta positive modulators, primary screen, biochemical, NADPH fluorescence (AID 623;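 active means NADPH fluorescence slope more negative than the mean of all samples by about 3 SD, 99.7% confidence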;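 further: fluorescence intensity change per second fitted from 20 to 320 s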); settings: Recombinant KvBeta, NADPH fluorescence decrease slope, 10 min; at 10 µM; stronger effect = lower value
[6] = target: Alpha-2C adrenergic receptor (Homo sapiens) (UniProt P18825); test: modulators of alpha2C/GIRK thallium flux, primary screen, cell-based, HEK293 alpha2C/GIRK1/2 (AID 624;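 active means fluorescence slope after compound addition differing from the mean of all screened samples at 99.7% confidence, in either direction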;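 further: slope of fluorescence ratio to pre-addition baseline per second over 15 to 24 s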); settings: thallium flux BTC fluorescence, at 10 µM, actives lie on both sides
[7] = inhibitors of Sendai virus-induced IRF3 signaling, primary screen, TLR/RLR signaling modifier project, cell-based, Sendai virus stimulus, luciferase, 10K MLSCN set (AID 602276;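 active means inhibition at or above 50% at 10 µM; inactive means inhibition below 50%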;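 further: firefly luciferase from ISG56 promoter only with Renilla not read in this screen; 0% = Sendai virus plus DMSO and 100% = medium plus DMSO without virus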); settings: HEK293 RL24 IRF3 luciferase reporter, at 10 µM, stronger effect = higher value
[8] = inhibitors of poly I:C-induced TLR3 signaling, primary screen, cell-based, poly I:C stimulus, luciferase, 10K MLSCN set (AID 602277;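 active means inhibition of the reporter signal at or above 50%; inactive means inhibition below 50%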); settings: HEK293-TLR3 RL24 IRF3 luciferase reporter, at 10 µM, stronger effect = higher value

Sequence of Alpha-2C adrenergic receptor (Homo sapiens) (P18825 whole entry, looked up): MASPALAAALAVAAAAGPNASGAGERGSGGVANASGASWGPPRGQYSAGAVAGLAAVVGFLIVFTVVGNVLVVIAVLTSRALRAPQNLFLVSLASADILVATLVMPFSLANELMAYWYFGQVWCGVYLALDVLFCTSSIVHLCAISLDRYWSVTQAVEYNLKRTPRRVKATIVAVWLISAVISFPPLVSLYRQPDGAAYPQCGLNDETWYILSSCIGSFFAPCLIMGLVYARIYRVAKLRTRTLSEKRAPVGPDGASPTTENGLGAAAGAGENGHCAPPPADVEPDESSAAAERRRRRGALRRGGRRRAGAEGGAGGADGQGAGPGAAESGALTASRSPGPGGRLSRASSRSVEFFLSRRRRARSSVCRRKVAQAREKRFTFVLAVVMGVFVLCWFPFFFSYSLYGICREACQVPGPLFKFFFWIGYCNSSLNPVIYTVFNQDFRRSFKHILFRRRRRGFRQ
Sequence of Voltage-gated potassium channel subunit beta-2 (Rattus norvegicus) (P62483 whole entry, looked up): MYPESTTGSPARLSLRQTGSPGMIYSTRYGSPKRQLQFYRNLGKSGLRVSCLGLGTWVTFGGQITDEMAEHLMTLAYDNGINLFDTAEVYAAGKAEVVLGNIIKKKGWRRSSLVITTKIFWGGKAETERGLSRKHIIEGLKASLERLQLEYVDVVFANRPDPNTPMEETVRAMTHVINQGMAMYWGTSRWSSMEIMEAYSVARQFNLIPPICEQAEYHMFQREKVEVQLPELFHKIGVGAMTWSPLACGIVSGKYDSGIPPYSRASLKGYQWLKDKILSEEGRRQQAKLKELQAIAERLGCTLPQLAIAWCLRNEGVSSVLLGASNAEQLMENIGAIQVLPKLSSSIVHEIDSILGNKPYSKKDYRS

| Structure (SMILES) | cell count [1] | inhibition [1] | inhibition of aggregation [2] | nuclei count [2] [%] | inhibition [3] | nuclei count [3] [%] | fluorescence slope [4] | NADPH fluorescence slope [5] | slope [6] | inhibition [7] | inhibition [8] |
| --- | --- | --- | --- | --- | --- | --- | --- | --- | --- | --- | --- |
| Cc1cccc(-c2cc3nc(C)cc(NCCCN(C)C)n3n2)c1 | 399 | -0.5% (inactive) | -9.4% (inactive) | 114 | -44.2% (inactive) | 98.7 | -0.56 (inactive) | -7.5e-05 (inactive) | 0.00413 (inactive) | 21% (inactive) | 9.1% (inactive) |
| O=C(Nc1ccccc1N1CCCCC1)c1ncoc1-c1ccc(F)cc1 | 426 | -1.8% (inactive) | -0.9% (inactive) | 87.1 | -180% (inactive) | 122 | -0.424 (inactive) | 4.4e-06 (inactive) | 0.00948 (inactive) | -3.24% (inactive) | -51.9% (inactive) |
| S=c1[nH]nc(Cc2ccccc2)n1Cc1ccco1 | 769 | -8% (inactive) | 3% (inactive) | 101 | -2.6% (inactive) | 102 | -0.499 (inactive) | -7e-05 (inactive) | 0.00544 (inactive) | 5.02% (inactive) | 9.76% (inactive) |
| CC(NC(=O)c1cn(C)c2ccc(S(=O)(=O)N3CCCC3)cc2c1=O)c1ccc2c(c1)OCCO2 (configuration not stated) | 766 | 0% (inactive) | 5.6% (inactive) | 98.3 | 3.8% (inactive) | 103 | -0.483 (inactive) | -0.000101 (inactive) | 0.00703 (inactive) | -4.57% (inactive) | 17% (inactive) |
| CCCn1c(=O)c2ccccc2n2c(SCCOc3ccccc3F)nnc12 | 574 | -10.2% (inactive) | 4.4% (inactive) | 85.2 | 0.6% (inactive) | 156 | -0.477 (inactive) | 4.6e-05 (inactive) | 0.00598 (inactive) | -3.21% (inactive) | -3.55% (inactive) |
| CCOC(=O)c1ccc(NS(=O)(=O)c2ccc3c(c2)CCCN3C(C)=O)cc1 | 684 | 0.7% (inactive) | 9.2% (inactive) | 99 | -93.7% (inactive) | 125 | -0.543 (inactive) | 8.9e-06 (inactive) | 0.00506 (inactive) | 1.89% (inactive) | 6.65% (inactive) |
| Nc1c(S(=O)(=O)c2cccs2)c2nc3ccccc3nc2n1CC1CCCO1 (configuration not stated) | 667 | -7.3% (inactive) | -6% (inactive) | 117 | -71.1% (inactive) | 141 | -0.0861 (active) | 2.8e-06 (inactive) | 0.00409 (inactive) | 10.7% (inactive) | 35.1% (inactive) |
| CCC(=O)N1Cc2ccccc2-c2ccccc2C1=O | 642 | 3% (inactive) | -14.4% (inactive) | 98.3 | 11% (inactive) | 126 | -0.618 (inactive) | -1.2e-05 (inactive) | 0.006 (inactive) | 12.1% (inactive) | 12.9% (inactive) |
| CCCCOc1ccc(C2C3CN(C(=O)OCC)CC=C3C(C#N)=C(N)C2(C#N)C#N)cc1OC (configuration not stated) | 645 | -26.7% (inactive) | -9.8% (inactive) | 106 | -44.7% (inactive) | 115 | -0.476 (inactive) | -2.9e-05 (inactive) | 0.0065 (inactive) | 14.6% (inactive) | 19.7% (inactive) |
| Cc1cc(=O)[nH]c(=S)n1-c1ccccc1 | 656 | 7.7% (inactive) | 5.6% (inactive) | 103 | 23.3% (inactive) | 103 | -0.564 (inactive) | -3e-05 (inactive) | 0.00585 (inactive) | 15.3% (inactive) | 23.5% (inactive) |
| Cc1ccc2c(c1)nnn2C1CCN(C(=O)NC23CC4CC(CC(C4)C2)C3)CC1 | 471 | -9.4% (inactive) | 11.5% (inactive) | 122 | 19.9% (inactive) | 98.1 | -0.423 (inactive) | -4e-05 (inactive) | 0.00535 (inactive) | 18.3% (inactive) | 22.5% (inactive) |
| O=C(c1ccc(CNS(=O)(=O)c2cccc(C(F)(F)F)c2)cc1)N1CCOCC1 | 237 | 11.8% (inactive) | -1.6% (inactive) | 80 | 14.7% (inactive) | 97.4 | -0.387 (inactive) | -3.8e-05 (inactive) | 0.00478 (inactive) | 14.8% (inactive) | 16.9% (inactive) |
| CC1(C)CC(=O)CC(=Nc2ccc(C(=O)O)cc2)C1 | 487 | 4.2% (inactive) | 10.3% (inactive) | 89.1 | 2.7% (inactive) | 112 | -0.497 (inactive) | -5.1e-05 (inactive) | 0.0073 (inactive) | 6.49% (inactive) | 42.2% (inactive) |
| CCN(CC)S(=O)(=O)c1ccc(S(=O)(=O)N(Cc2ccccn2)Cc2ccco2)cc1 | 322 | -0.8% (inactive) | -9.2% (inactive) | 112 | -68.2% (inactive) | 123 | -0.608 (inactive) | 6.2e-06 (inactive) | 0.00512 (inactive) | 6.58% (inactive) | 18.5% (inactive) |
| COc1ccc(C(=O)Cn2nnc(-c3cccs3)n2)cc1 | 368 | -7% (inactive) | 27.6% (inactive) | 89.5 | -0.6% (inactive) | 100 | -0.407 (inactive) | -4.9e-05 (inactive) | 0.00512 (inactive) | -2.35% (inactive) | -30.5% (inactive) |
| CC1CN(CC(O)COc2ccccc2C(C)(C)C)CC(C)O1 (configuration not stated) | 609 | -29.6% (inactive) | -10.6% (inactive) | 108 | -32.5% (inactive) | 101 | -0.509 (inactive) | 1.1e-05 (inactive) | 0.00559 (inactive) | 10.2% (inactive) | 23.2% (inactive) |
| Nc1nc(SCc2ccc(Cl)cc2Cl)n[nH]1 | 352 | -1.7% (inactive) | -21.4% (inactive) | 97.6 | -161% (inactive) | 124 | -0.387 (inactive) | -4.5e-05 (inactive) | 0.00474 (inactive) | -12% (inactive) | -30.1% (inactive) |
| O=C(CN1CCCN(S(=O)(=O)c2ccc(Br)cc2)CC1)Nc1ccc2c(c1)OCO2 | 587 | -4.1% (inactive) | -15.4% (inactive) | 107 | -24.8% (inactive) | 84.9 | -0.491 (inactive) | -3.2e-05 (inactive) | 0.00566 (inactive) | 10.3% (inactive) | 38.2% (inactive) |
| COC(=O)C(C)NC(=O)C12CC3CC(CC(C3)C1)C2 (configuration not stated) | 512 | -5.8% (inactive) | 13.2% (inactive) | 103 | -31% (inactive) | 124 | -0.321 (inactive) | -2.1e-05 (inactive) | 0.0064 (inactive) | -0.739% (inactive) | 23% (inactive) |
| CC1CCN(S(=O)(=O)c2ccc3[nH]cc(C(=O)NCCN4CCOCC4)c(=O)c3c2)CC1 | 697 | -3% (inactive) | -11.2% (inactive) | 104 | -101% (inactive) | 106 | -0.519 (inactive) | -3.8e-05 (inactive) | 0.00576 (inactive) | 8.86% (inactive) | 17.9% (inactive) |
| CC1(C)CC(CCNC(=O)c2ccco2)CC(C)(C)N1 | 387 | 2.3% (inactive) | 1.2% (inactive) | 86.4 | -91.3% (inactive) | 81.4 | -0.473 (inactive) | -1.8e-05 (inactive) | 0.00616 (inactive) | 12% (inactive) | 12.3% (inactive) |
| Cc1ccnc(NC(=O)C2CCC(CNc3c(N4CCCC4)c(=O)c3=O)CC2)c1 (configuration not stated) | 544 | 4.4% (inactive) | -2.5% (inactive) | 113 | -31.3% (inactive) | 98.8 | -0.598 (inactive) | -2.9e-05 (inactive) | 0.00671 (inactive) | 4.3% (inactive) | 18.4% (inactive) |
| Cc1nc2scc(-c3ccco3)c2c(=O)n1/N=C/N(C)C | 453 | -4.8% (inactive) | -22.8% (inactive) | 86.6 | -35.6% (inactive) | 116 | -0.342 (inactive) | -6.4e-05 (inactive) | 0.00533 (inactive) | -2.39% (inactive) | 3.07% (inactive) |
| COCCNC(=O)C(c1cccc(OC)c1)N(Cc1cccs1)C(=O)Cn1nnc2ccccc21 (configuration not stated) | 722 | -15.1% (inactive) | 8% (inactive) | 109 | -34.3% (inactive) | 109 | -0.622 (inactive) | -5.4e-05 (inactive) | 0.00445 (inactive) | 12.4% (inactive) | 20.1% (inactive) |
| COc1ccc(-c2nc(CS(=O)CC(=O)NCc3ccccn3)c(C)o2)cc1 (configuration not stated) | 518 | 1.9% (inactive) | -23.1% (inactive) | 104 | -25.4% (inactive) | 99.7 | -0.527 (inactive) | -1.1e-05 (inactive) | 0.00839 (inactive) | 44.5% (inactive) | 9.92% (inactive) |
| O=C(OCn1nnc2ccccc2c1=O)c1cc2ccccc2o1 | 544 | -3.9% (inactive) | 19.5% (inactive) | 76.7 | -10.4% (inactive) | 90.4 | -0.447 (inactive) | -3.1e-05 (inactive) | 0.00552 (inactive) | -2.91% (inactive) | 27.7% (inactive) |
| Cc1c(C(=O)NCc2cccnc2)oc2ccc(S(=O)(=O)N3CCCCC3)cc12 | 614 | -17% (inactive) | 37.3% (active) | 117 | -47.2% (inactive) | 107 | -0.448 (inactive) | -0.000103 (inactive) | 0.00545 (inactive) | 19.5% (inactive) | 21.4% (inactive) |
